Test results published in PubChem BioAssay (NCI).
This is part of a sample that, as a whole, favours compounds with a hit. Of some 83,000 tested, about 20% had one in any assay.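 Interpretation: 100, growth as untreated; towards 0, rising growth inhibition; 0, no net growth; 0 to -100, cell death. Compounds scoring below 10 were considered active.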 A number with no mark means an inactive call. Calls of active or inactive are those of the source.

What was measured:
Experiment in all cases: NCI-60 one-dose screen, 48 h (100 = growth as untreated, 0 = no growth, -100 = all killed)
Details in all cases: 10 µM unless noted
DU-145 prostate = system: DU-145 prostate
K-562 leukemia = system: K-562 leukemia
MALME-3M melanoma = system: MALME-3M melanoma
MDA-MB-231 breast = system: MDA-MB-231 breast
RXF 393 renal = system: RXF 393 renal
SF-268 CNS = system: SF-268 CNS
SF-295 CNS = system: SF-295 CNS
SF-539 CNS = system: SF-539 CNS
UACC-257 melanoma = system: UACC-257 melanoma
M14 melanoma = system: M14 melanoma
HCT-15 colon = system: HCT-15 colon
HT29 colon = system: HT29 colon
SNB-75 CNS = system: SNB-75 CNS
SNB-19 CNS = system: SNB-19 CNS
U251 CNS = system: U251 CNS
PC-3 prostate = system: PC-3 prostate
SK-MEL-5 melanoma = system: SK-MEL-5 melanoma
UACC-62 melanoma = system: UACC-62 melanoma
LOX IMVI melanoma = system: LOX IMVI melanoma
SK-MEL-28 melanoma = system: SK-MEL-28 melanoma

Compound: Cc1ccc(CSc2nc(-c3ccc(Cl)cc3)c(C#N)c(N3CCOCC3)n2)cc1
- growth (DU-145 prostate): 105%
- growth (K-562 leukemia): 91.5%
- growth (MALME-3M melanoma): 108%
- growth (MDA-MB-231 breast): 98.9%
- growth (RXF 393 renal): 88.3%
- growth (SF-268 CNS): 95.5%
- growth (SF-295 CNS): 98.6%
- growth (SF-539 CNS): 99.1%
- growth (UACC-257 melanoma): 97.6%
- growth (M14 melanoma): 98%
- growth (HCT-15 colon): 95.9%
- growth (HT29 colon): 91.2%
- growth (SNB-75 CNS): 108%
- growth (SNB-19 CNS): 95.4%
- growth (U251 CNS): 96.7%
- growth (PC-3 prostate): 80.3%
- growth (SK-MEL-5 melanoma): 96.5%
- growth (UACC-62 melanoma): 73.1%
- growth (LOX IMVI melanoma): 96.6%
- growth (SK-MEL-28 melanoma): 93.8%

Compound: Nc1ncc(-c2ccc(NS(=O)(=O)c3ccc(Cl)c(Cl)c3)cc2)[nH]1
- growth (DU-145 prostate): 103%
- growth (K-562 leukemia): 89.7%
- growth (MALME-3M melanoma): 85.3%
- growth (MDA-MB-231 breast): 91.2%
- growth (RXF 393 renal): 95.4%
- growth (SF-268 CNS): 75.1%
- growth (SF-295 CNS): 90.8%
- growth (SF-539 CNS): 88.1%
- growth (UACC-257 melanoma): 87.7%
- growth (M14 melanoma): 95.5%
- growth (HCT-15 colon): 94.6%
- growth (HT29 colon): 107%
- growth (SNB-75 CNS): 90.9%
- growth (SNB-19 CNS): 87.7%
- growth (U251 CNS): 92.3%
- growth (PC-3 prostate): 76.5%
- growth (SK-MEL-5 melanoma): 97.2%
- growth (UACC-62 melanoma): 78.2%
- growth (LOX IMVI melanoma): 89.5%
- growth (SK-MEL-28 melanoma): 99.3%

Compound: CN(C)CCCOc1ccc2c(c1)CN(C(=O)c1cc(C(=O)N3Cc4cccc(F)c4C3)ccc1O)C2
- growth (DU-145 prostate): 94.9%
- growth (K-562 leukemia): 88.8%
- growth (MALME-3M melanoma): 103%
- growth (MDA-MB-231 breast): 103%
- growth (RXF 393 renal): 93.3%
- growth (SF-268 CNS): 100%
- growth (SF-295 CNS): 100%
- growth (SF-539 CNS): 91%
- growth (UACC-257 melanoma): 108%
- growth (M14 melanoma): 106%
- growth (HCT-15 colon): 88.5%
- growth (HT29 colon): 106%
- growth (SNB-75 CNS): 95%
- growth (SNB-19 CNS): 101%
- growth (U251 CNS): 98.4%
- growth (PC-3 prostate): 102%
- growth (SK-MEL-5 melanoma): 98.2%
- growth (UACC-62 melanoma): 96.3%
- growth (LOX IMVI melanoma): 91.8%
- growth (SK-MEL-28 melanoma): 104%

Compound: CC(O)c1cc2ccccc2c(=O)o1 (stereo not given)
- growth (DU-145 prostate): 110%
- growth (K-562 leukemia): 101%
- growth (MALME-3M melanoma): 98.2%
- growth (MDA-MB-231 breast): 103%
- growth (RXF 393 renal): 129%
- growth (SF-268 CNS): 98.3%
- growth (SF-295 CNS): 97.7%
- growth (SF-539 CNS): 95.2%
- growth (UACC-257 melanoma): 96.7%
- growth (M14 melanoma): 107%
- growth (HCT-15 colon): 103%
- growth (HT29 colon): 105%
- growth (SNB-75 CNS): 110%
- growth (SNB-19 CNS): 99.6%
- growth (U251 CNS): 103%
- growth (PC-3 prostate): 95.2%
- growth (SK-MEL-5 melanoma): 97%
- growth (UACC-62 melanoma): 97.9%
- growth (LOX IMVI melanoma): 97.3%
- growth (SK-MEL-28 melanoma): 101%

Compound: O=C(CSc1nc2ccccc2c(=O)n1-c1ccccc1)Nc1cccc(C(=O)/C=C/c2ccccc2)c1
- growth (DU-145 prostate): 94.8%
- growth (K-562 leukemia): 70.1%
- growth (MALME-3M melanoma): 101%
- growth (MDA-MB-231 breast): 94.3%
- growth (RXF 393 renal): 83.1%
- growth (SF-268 CNS): 94.8%
- growth (SF-295 CNS): 98%
- growth (SF-539 CNS): 98.8%
- growth (UACC-257 melanoma): 99.8%
- growth (M14 melanoma): 97.5%
- growth (HCT-15 colon): 76.4%
- growth (HT29 colon): 96.4%
- growth (SNB-75 CNS): 75.6%
- growth (SNB-19 CNS): 85.5%
- growth (U251 CNS): 71.2%
- growth (PC-3 prostate): 90.4%
- growth (SK-MEL-5 melanoma): 99.5%
- growth (UACC-62 melanoma): 88.7%
- growth (LOX IMVI melanoma): 86.1%
- growth (SK-MEL-28 melanoma): 102%

Compound: CC(C)(O)c1cncc(-c2ccc3ncnc(NCc4ccccc4)c3c2)c1
- growth (DU-145 prostate): 62.7%
- growth (K-562 leukemia): 103%
- growth (MALME-3M melanoma): 101%
- growth (MDA-MB-231 breast): 72.9%
- growth (RXF 393 renal): -7.38% (active)
- growth (SF-268 CNS): 65%
- growth (SF-295 CNS): 85%
- growth (SF-539 CNS): 85.3%
- growth (UACC-257 melanoma): 95.5%
- growth (M14 melanoma): 105%
- growth (HCT-15 colon): 103%
- growth (HT29 colon): 96.7%
- growth (SNB-75 CNS): 31%
- growth (SNB-19 CNS): 91.8%
- growth (U251 CNS): 109%
- growth (PC-3 prostate): 84.1%
- growth (SK-MEL-5 melanoma): 87.6%
- growth (UACC-62 melanoma): 84.3%
- growth (LOX IMVI melanoma): 57.2%
- growth (SK-MEL-28 melanoma): 88%

Compound: COc1ccc2[nH]cc(-c3csc4nc(-c5ccccc5)cn34)c2c1
- growth (DU-145 prostate): 18.4%
- growth (K-562 leukemia): 11.2%
- growth (MALME-3M melanoma): 54.2%
- growth (MDA-MB-231 breast): 20.8%
- growth (RXF 393 renal): -15.7% (active)
- growth (SF-268 CNS): 41.1%
- growth (SF-295 CNS): -2.19% (active)
- growth (SF-539 CNS): -6.33% (active)
- growth (UACC-257 melanoma): 60.4%
- growth (M14 melanoma): 11.6%
- growth (HCT-15 colon): 11.3%
- growth (HT29 colon): -8.92% (active)
- growth (SNB-75 CNS): -4.19% (active)
- growth (SNB-19 CNS): 23.6%
- growth (U251 CNS): 13.6%
- growth (PC-3 prostate): 19.4%
- growth (SK-MEL-5 melanoma): 47.2%
- growth (UACC-62 melanoma): 32.4%
- growth (LOX IMVI melanoma): -2.73% (active)
- growth (SK-MEL-28 melanoma): 73.8%
